Measured values reported in PubChem BioAssay (NCATS).
Records with an inconclusive call do not appear. Entries that show only a call come without a potency. The source made the active and inactive calls. Unless noted, calls come from the whole dose curve.

What was measured:
[1] = qHTS assay for small molecule antagonists of peroxisome proliferator-activated receptor delta signaling (AID 588535; active = well fitted inhibition curve with a large enough effect in the signal ratio, with a control signal flat, not every such curve was filed as active; the % refers to the signal ratio;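 for max response: cells co-treated with a PPAR-delta agonist as stimulator during compound exposure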); settings: HEK293T PPARd-UAS-bla, beta-lactamase FRET ratio, 18 h; 460 nm channel
Summary of the method: (§1)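 Titrations were run on PPAR-delta-UAS-bla HEK293T cells in charcoal/dextran-stripped serum, incubated 18 h at 37 C. CCF4 fluorescence (460/530 nm) after 2 h RT; Hill equation yields IC50 and maximal response.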

[2] = target: Peroxisome proliferator-activated receptor delta (Homo sapiens) (UniProt Q03181); test: as above; settings: HEK293T PPARd-UAS-bla, beta-lactamase FRET ratio, 18 h; series mostly up to 76.7 µM
Summary of the method: as §1

[3] = target: Peroxisome proliferator-activated receptor gamma (Homo sapiens) (UniProt P37231); test: qHTS assay for small molecule agonists of peroxisome proliferator-activated receptor gamma signaling (AID 588536; active = well fitted curve in the direction sought with a large enough effect in the signal ratio, with a control signal flat, not every such curve was filed as active; the % refers to the signal ratio); settings: HEK293 PPARg-UAS-bla, beta-lactamase ratio, 16 h, percent of rosiglitazone response, DMSO as zero; series mostly up to 76.7 µM
Summary of the method: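 Using GeneBLAzer HEK293 cells, response was quantified by CCF4 fluorescence and normalized between basal DMSO (0%) and rosiglitazone 2 uM (100%); curves yielded half-maximal stimulation concentration and efficacy.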

[4] = target: Peroxisome proliferator-activated receptor gamma (Homo sapiens) (UniProt P37231); test: qHTS assay for small molecule antagonists of peroxisome proliferator-activated receptor gamma signaling (AID 588537; active = well fitted inhibition curve with a large enough effect in the signal ratio, with a control signal flat, not every such curve was filed as active; the % refers to the signal ratio;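 note: reporter cells co-stimulated with 50 nM rosiglitazone agonist during compound treatment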); settings: HEK293 PPARg-UAS-bla, beta-lactamase ratio, antagonist mode; series mostly up to 76.8 µM
Summary of the method: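 Antagonist-mode β-lactamase reporter screen run as a titration series. HEK293 PPARγ-UAS-bla cells are stimulated with rosiglitazone (50 nM final) for 16 h, then CCF4 is read at 460/530 nm. Data are scaled between DMSO and rosiglitazone and fitted to the Hill equation.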

[5] = target: Vitamin D3 receptor (Homo sapiens) (UniProt P11473); test: qHTS assay for small molecule agonists of vitamin D receptor signaling (AID 588543); settings: HEK293T VDR-UAS-bla, beta-lactamase ratio, 16 h; series mostly up to 76.8 µM
Summary of the method: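 Agonist-mode beta-lactamase reporter: HEK293T VDR-UAS-bla cells in charcoal-stripped 2% FBS, compound series 16 h 37 C, CCF4 2 h RT. EC50 from Hill fit, scaled against DMSO and 50 nM calcitriol control.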

[6] = qHTS assay for small molecule agonists of retinoid X receptor alpha signaling (AID 588544); settings: HEK293T RXRa-UAS-bla, beta-lactamase reporter, 18 h; 530 nm emission
[7] = target: Retinoic acid receptor RXR-alpha (Homo sapiens) (UniProt P19793); test: as above; settings: HEK293T RXRa-UAS-bla, beta-lactamase reporter, 18 h; series mostly up to 76.7 µM
[8] = target: Thyroid hormone receptor beta (Homo sapiens) (UniProt P10828); test: qHTS assay for small molecule agonists of thyroid hormone receptor beta signaling (AID 588545); settings: TR-UAS-bla GripTite HEK 293, beta-lactamase ratio, agonist mode, 18 h, percent of T3 response, DMSO as zero; series mostly up to 76.7 µM
Summary of the method: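 Efficacy and EC50 values derive from Hill fits of qHTS titration data, normalized to 10 nM T3 and DMSO-only wells. HEK 293 reporter cells were stimulated for 18 hrs at 37 C, with beta-lactamase activity measured by CCF4 fluorescence.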

[9] = qHTS assay for small molecule antagonists of retinoid X receptor alpha signaling (AID 588546; active = well fitted inhibition curve with a large enough effect in the signal ratio, with a control signal flat, not every such curve was filed as active; the % refers to the signal ratio;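 note: cells stimulated with 9-cis-retinoic acid as agonist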); settings: HEK293T RXRa-UAS-bla, beta-lactamase ratio, antagonist mode; measured here: W530 green channel, cytotoxicity proxy
Summary of the method: (§2)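 Beta-lactamase reporter inhibition, read as CCF4 fluorescence ratio (ex 405, em 460/530 nm) after 2 h at RT. HEK293T UAS-bla cells, 2500/well, were stimulated with 9-cis-RA at 500 or 100 nM final alongside test compound for 18 h at 37 C.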

[10] = target: Thyroid hormone receptor beta (Homo sapiens) (UniProt P10828); test: qHTS assay for small molecule antagonists of thyroid hormone receptor beta signaling (AID 588547; active = well fitted inhibition curve with a large enough effect in the signal ratio, with a control signal flat, not every such curve was filed as active; the % refers to the signal ratio;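 note: cells stimulated with 0.4 nM T3 agonist during compound exposure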); settings: TR-UAS-bla HEK293, beta-lactamase ratio, antagonist mode, 18 h
Summary of the method: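 Inhibition of T3-driven (0.4nM final) beta-lactamase reporter activity was measured over 0.59 nM to 92 uM compound after 18 h at 37 C. The cells were GripTite HEK293 TR-UAS-bla in charcoal/dextran-stripped serum, with CCF4 ratio read-out and IC50 from Hill fits.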

[11] = target: Voltage-gated inwardly rectifying potassium channel KCNH2 (Homo sapiens) (UniProt Q12809); test: qHTS Assay for Small Molecule Inhibitors of the Human hERG Channel Activity (AID 588834; active = well fitted inhibition curve with a large enough effect;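 note: top concentration of the series differs between compounds; lower thallium flux fluorescence means stronger hERG block; nearly all actives have a fitted effect of over 50% in size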); settings: U2OS BacMam hERG, FluxOR thallium flux fluorescence; series mostly up to 92.2 µM
Summary of the method: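 hERG block measured as reduced thallium-dye (FluxOR) fluorescence after stimulation buffer addition, read over 2 min. Cells were hERG-BacMam-transduced U2OS exposed to compound ~10 min […]; concentration-response fitted with Hill equation for AC50.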

[12] = qHTS assay for small molecule agonists of the antioxidant response element (ARE) signaling pathway (AID 651741; active = well fitted activation curve with a large enough effect in the signal ratio; the % refers to the signal ratio); settings: HepG2 ARE-bla reporter, beta-lactamase FRET ratio, 16 h; series mostly up to 96 µM
Summary of the method: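 Beta-lactamase reporter under ARE control in HepG2 cells, 2,000 per well, was induced by 16 h compound treatment at 37 C. Read-out was fluorescence from LiveBLAzer B/G FRET substrate after 2 h at room temperature.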

[13] = qHTS assay for small molecule activators of the p53 signaling pathway (AID 651743; active = well fitted activation curve with a large enough effect in the signal ratio, not every such curve was filed as active; the % refers to the signal ratio); settings: HCT-116 p53RE-bla, beta-lactamase FRET ratio, 16 h; stronger effect = higher value
Summary of the method: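 After 16 hours compound treatment at 37 C, HCT-116 cells stably expressing p53RE-driven beta-lactamase were loaded with LiveBLAzer B/G FRET substrate for 2 hours at room temperature. Fluorescence intensity served as the p53 activation read-out.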

[14] = qHTS assay for small molecule activators of the nuclear factor-kappa B (NF-kB) signaling pathway (AID 651749; active = well fitted activation curve with a large enough effect in the signal ratio; the % refers to the signal ratio); settings: NF-kB-bla ME-180 cells, beta-lactamase FRET ratio, 16 h; stronger effect = higher value
Summary of the method: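 Activation measured after 16 hr compound treatment at 37C, 5% CO2, of 2,000 ME-180 cells/well stably expressing an NF-kB response element–driven beta-lactamase reporter, via FRET-disruption fluorescence.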

[15] = target: Vitamin D3 receptor (Homo sapiens) (UniProt P11473); test: qHTS assay for small molecule antagonists of vitamin D receptor signaling (AID 588541); settings: HEK293T VDR-UAS-bla, beta-lactamase ratio, antagonist mode; series mostly up to 76.7 µM;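 note: receptor activated by calcitriol during compound treatment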
Summary of the method: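 Antagonist-mode beta-lactamase reporter assay: HEK293T VDR-UAS-bla cells were exposed to titrated compound alongside 1-alpha,25-dihydroxyvitamin D3 at 3 nM final for 16 h. Values were normalized to the 50 nM agonist control and DMSO basal, with IC50 and efficacy from Hill equation fits.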

[16] = target: Retinoic acid receptor RXR-alpha (Homo sapiens) (UniProt P19793); test: qHTS assay for small molecule antagonists of retinoid X receptor alpha signaling (AID 588546); settings: HEK293T RXRa-UAS-bla, beta-lactamase ratio, antagonist mode;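 note: cells stimulated with 9-cis-retinoic acid as agonist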
Summary of the method: as §2

[17] = qHTS assay for small molecule disruptors of the mitochondrial membrane potential - 1 hr assay (AID 651754); settings: series mostly up to 92.2 µM; note: nearly all actives have a fitted effect of over 35% in size
Summary of the method: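 Mitochondrial potential in living HepG2 cells after 1 hr compound treatment at 37C was read with Mito-MPS dye added for a further 30 min. Red aggregate and green monomer fluorescence were measured; loss of potential leaves dye as cytoplasmic monomers.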

[18] = target: Glucocorticoid receptor (Homo sapiens) (UniProt P04150); test: qHTS assay for small molecule antagonists of glucocorticoid receptor signaling (AID 588533; active = well fitted inhibition curve with a large enough effect in the signal ratio, with a control signal flat, not every such curve was filed as active; the % refers to the signal ratio;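 note: cells stimulated with 2 nM dexamethasone as agonist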); settings: HeLa MMTV-bla, GRE beta-lactamase ratio, antagonist mode, 18 h; series mostly up to 76.8 µM
Summary of the method: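 Antagonist-mode qHTS: compound titrations added to GRE-bla HeLa cells, then dexamethasone 2 nM final; 18 h, 37 C. CCF4 FRET fluorescence normalized to dexamethasone and DMSO; IC50 from Hill fit.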

Sequence of Retinoic acid receptor RXR-alpha (Homo sapiens) (P19793 whole entry, looked up): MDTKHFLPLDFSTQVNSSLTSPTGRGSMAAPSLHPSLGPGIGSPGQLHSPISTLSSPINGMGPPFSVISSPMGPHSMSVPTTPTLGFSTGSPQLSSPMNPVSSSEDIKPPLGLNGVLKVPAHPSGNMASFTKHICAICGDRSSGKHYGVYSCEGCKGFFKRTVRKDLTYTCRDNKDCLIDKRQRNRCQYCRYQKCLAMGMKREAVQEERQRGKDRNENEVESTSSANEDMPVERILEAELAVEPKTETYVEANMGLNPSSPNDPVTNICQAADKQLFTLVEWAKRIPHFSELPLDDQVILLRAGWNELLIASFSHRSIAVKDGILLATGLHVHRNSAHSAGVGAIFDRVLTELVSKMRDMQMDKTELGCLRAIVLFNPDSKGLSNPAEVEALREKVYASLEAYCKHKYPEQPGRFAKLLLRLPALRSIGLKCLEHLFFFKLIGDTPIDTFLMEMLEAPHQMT
Sequence of Peroxisome proliferator-activated receptor delta (Homo sapiens) (Q03181 whole entry, looked up): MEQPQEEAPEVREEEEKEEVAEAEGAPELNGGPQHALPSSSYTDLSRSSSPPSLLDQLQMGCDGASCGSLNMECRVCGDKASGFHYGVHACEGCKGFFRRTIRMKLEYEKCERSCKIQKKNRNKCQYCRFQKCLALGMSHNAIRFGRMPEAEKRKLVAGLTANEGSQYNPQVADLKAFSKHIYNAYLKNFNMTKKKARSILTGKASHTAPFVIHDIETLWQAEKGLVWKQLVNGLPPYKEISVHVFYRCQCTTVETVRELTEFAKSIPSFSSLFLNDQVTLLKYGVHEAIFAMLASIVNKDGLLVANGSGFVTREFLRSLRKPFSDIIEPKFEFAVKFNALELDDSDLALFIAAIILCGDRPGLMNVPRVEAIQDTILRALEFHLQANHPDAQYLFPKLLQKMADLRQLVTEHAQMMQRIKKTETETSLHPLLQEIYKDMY
Sequence of Thyroid hormone receptor beta (Homo sapiens) (P10828 whole entry, looked up): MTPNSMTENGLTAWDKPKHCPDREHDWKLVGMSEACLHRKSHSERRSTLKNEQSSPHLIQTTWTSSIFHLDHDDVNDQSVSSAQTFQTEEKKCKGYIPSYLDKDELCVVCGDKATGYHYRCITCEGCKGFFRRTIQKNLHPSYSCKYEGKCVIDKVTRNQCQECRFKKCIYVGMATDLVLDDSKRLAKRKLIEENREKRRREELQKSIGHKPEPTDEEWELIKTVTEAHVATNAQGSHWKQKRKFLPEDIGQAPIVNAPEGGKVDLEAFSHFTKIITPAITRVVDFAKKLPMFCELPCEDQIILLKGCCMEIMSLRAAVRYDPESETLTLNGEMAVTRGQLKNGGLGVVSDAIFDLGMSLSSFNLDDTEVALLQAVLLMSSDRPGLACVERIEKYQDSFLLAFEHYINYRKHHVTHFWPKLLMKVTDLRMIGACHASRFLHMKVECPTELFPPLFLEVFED
Sequence of Vitamin D3 receptor (Homo sapiens) (P11473 whole entry, looked up): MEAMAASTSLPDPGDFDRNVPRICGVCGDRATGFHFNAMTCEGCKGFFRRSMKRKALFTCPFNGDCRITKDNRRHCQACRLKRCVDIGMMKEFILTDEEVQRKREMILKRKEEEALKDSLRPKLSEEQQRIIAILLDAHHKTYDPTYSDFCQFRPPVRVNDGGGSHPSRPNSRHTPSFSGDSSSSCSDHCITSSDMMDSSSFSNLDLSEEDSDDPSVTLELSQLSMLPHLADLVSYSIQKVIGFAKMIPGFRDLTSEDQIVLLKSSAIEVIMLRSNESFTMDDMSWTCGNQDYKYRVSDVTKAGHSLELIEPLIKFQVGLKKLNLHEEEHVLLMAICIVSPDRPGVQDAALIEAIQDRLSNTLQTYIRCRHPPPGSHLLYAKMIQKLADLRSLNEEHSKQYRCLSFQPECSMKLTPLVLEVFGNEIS
Sequence of Voltage-gated inwardly rectifying potassium channel KCNH2 (Homo sapiens) (Q12809 whole entry, looked up): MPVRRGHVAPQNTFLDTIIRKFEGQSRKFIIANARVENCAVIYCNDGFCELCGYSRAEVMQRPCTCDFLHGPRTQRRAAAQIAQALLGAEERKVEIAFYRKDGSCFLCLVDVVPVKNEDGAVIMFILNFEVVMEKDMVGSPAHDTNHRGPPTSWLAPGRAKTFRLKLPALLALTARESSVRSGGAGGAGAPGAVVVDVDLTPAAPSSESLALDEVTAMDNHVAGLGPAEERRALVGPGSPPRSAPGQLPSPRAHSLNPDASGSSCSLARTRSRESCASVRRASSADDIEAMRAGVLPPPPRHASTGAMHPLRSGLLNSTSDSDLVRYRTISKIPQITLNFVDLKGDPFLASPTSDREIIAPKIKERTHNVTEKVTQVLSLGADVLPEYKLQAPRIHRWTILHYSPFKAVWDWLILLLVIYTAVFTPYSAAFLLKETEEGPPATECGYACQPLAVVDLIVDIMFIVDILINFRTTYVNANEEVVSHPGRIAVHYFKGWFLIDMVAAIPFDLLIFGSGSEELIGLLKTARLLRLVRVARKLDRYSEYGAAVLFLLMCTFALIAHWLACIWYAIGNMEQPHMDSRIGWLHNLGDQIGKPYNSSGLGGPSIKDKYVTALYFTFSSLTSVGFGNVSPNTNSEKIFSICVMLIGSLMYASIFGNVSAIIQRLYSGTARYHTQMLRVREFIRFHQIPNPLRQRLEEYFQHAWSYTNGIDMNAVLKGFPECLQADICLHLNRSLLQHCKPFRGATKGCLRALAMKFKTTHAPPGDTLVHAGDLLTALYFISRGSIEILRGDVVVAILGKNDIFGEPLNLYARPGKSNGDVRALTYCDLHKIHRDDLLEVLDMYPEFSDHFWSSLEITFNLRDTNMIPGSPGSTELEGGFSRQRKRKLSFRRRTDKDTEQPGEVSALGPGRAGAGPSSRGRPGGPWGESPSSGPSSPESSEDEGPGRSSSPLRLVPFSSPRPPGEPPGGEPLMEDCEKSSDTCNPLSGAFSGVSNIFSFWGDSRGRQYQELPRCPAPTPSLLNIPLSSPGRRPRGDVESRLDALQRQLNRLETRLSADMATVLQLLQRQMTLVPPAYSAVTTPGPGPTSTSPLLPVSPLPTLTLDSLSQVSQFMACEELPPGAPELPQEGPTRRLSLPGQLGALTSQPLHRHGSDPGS
Sequence of Peroxisome proliferator-activated receptor gamma (Homo sapiens) (P37231 whole entry, looked up): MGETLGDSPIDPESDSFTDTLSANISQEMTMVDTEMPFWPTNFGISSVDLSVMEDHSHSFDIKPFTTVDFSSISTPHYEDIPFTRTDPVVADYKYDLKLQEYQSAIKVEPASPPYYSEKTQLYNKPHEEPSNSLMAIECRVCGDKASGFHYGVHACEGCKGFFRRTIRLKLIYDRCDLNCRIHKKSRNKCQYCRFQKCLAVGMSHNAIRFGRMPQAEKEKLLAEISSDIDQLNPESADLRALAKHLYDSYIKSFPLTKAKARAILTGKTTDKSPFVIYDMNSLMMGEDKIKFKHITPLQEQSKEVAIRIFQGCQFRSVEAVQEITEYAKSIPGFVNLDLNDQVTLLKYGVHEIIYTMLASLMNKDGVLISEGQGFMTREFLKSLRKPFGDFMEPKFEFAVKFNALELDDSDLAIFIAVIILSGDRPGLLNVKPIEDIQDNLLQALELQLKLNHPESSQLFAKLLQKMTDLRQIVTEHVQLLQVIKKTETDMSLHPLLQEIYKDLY
Sequence of Glucocorticoid receptor (Homo sapiens) (P04150 whole entry, looked up): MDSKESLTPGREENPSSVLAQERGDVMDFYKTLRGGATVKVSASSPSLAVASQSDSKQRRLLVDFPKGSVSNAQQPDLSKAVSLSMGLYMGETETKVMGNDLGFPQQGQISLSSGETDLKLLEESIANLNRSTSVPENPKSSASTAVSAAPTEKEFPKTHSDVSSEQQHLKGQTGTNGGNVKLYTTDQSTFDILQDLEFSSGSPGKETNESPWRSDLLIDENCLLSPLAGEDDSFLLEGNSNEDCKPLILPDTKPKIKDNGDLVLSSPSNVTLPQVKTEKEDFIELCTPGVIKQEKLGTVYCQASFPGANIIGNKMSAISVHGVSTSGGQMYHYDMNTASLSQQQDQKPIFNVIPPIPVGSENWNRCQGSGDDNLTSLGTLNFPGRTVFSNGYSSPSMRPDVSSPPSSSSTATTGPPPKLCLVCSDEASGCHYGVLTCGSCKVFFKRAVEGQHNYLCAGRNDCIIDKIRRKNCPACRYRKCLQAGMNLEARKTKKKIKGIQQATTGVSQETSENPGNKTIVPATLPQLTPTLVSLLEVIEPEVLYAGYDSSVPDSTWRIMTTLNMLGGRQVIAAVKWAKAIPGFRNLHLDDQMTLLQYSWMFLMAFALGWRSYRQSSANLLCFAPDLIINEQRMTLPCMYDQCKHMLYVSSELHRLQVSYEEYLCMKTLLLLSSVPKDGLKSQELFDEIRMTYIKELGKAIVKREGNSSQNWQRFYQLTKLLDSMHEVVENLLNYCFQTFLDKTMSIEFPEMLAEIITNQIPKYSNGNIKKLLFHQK

Compound | max response [1] [%] | Potency [2] | outcome [3] | outcome [4] | outcome [5] | max response [6] [%] | outcome [7] | outcome [8] | max response [9] [%] | activity change % (negative = inhibition) [10] | Potency [11] | Potency [12] | activation [13] | activation [14] | outcome [15] | max response [16] | Potency [17] | outcome [18]
Cc1cscn1 | -36.6 | inactive | inactive | inactive | inactive | -3.55 | inactive | inactive | -2.99 | 9.8% (inactive) | inactive | inactive | -1.86% (inactive) | -0.548% (inactive) |  |  |  | 
CCOC(C)(C)C | -1.23 | inactive | inactive | inactive | inactive | -2.56 | inactive | inactive | -1.08 | -6.37% (inactive) | inactive | inactive | -0.539% (inactive) | 0.0467% (inactive) | inactive | 3.08% (inactive) | inactive | 
CC(C)(O)CCC(C)(C)O |  |  | inactive | inactive |  | -8.68 | inactive | inactive | -5.49 | 4.09% (inactive) | inactive |  | -3.36% (inactive) |  | inactive | 1.42% (inactive) | inactive | inactive
Nc1ccccc1S(=O)(=O)O | -23.8 | inactive | inactive | inactive | inactive | 0.0246 | inactive | inactive | -2.85 | 5.88% (inactive) | inactive |  | -0.779% (inactive) | -0.0968% (inactive) | inactive | 1.63% (inactive) | inactive | 
OC/C(Br)=C(\Br)CO |  |  | inactive | inactive | inactive | -4.05 | inactive | inactive | -2.68 | -11.8% (inactive) | inactive |  |  | 0.22% (inactive) | inactive | -0.311% (inactive) | inactive | inactive
CC(=O)OCCC(C)C | -13.3 |  | inactive | inactive |  | -5.59 | inactive | inactive | -8.93 | 8.77% (inactive) | inactive | inactive | -1.24% (inactive) |  |  | 2.22% (inactive) | inactive | inactive
CCOc1cc(OCC)c(C(C)=O)cc1OCC |  |  | inactive | inactive | inactive | 4.48 | inactive | inactive | 1.94 | -7.72% (inactive) | inactive |  | -3.93% (inactive) | 2.04% (inactive) | inactive | 7.64% (inactive) | inactive | inactive
O=C(O)c1ccccc1C(=O)O | 14.7 | inactive |  |  |  | 13.6 | inactive | inactive | 4.98 | 0.364% (inactive) | inactive |  | -2.08% (inactive) | -0.93% (inactive) |  | -5% (inactive) | inactive | inactive
CC(=O)c1ccccc1[N+](=O)[O-] | 4.84 | inactive | inactive | inactive | inactive | -16.2 | inactive |  | 5.46 | 19.8% (inactive) | inactive | inactive |  |  | inactive | 5.8% (inactive) |  | 
CCCC(Cl)CCCC(Cl)CCC(Cl)CCC(Cl)CCC(Cl)CCCC(Cl)CCC (centres undefined) | -30.6 |  | inactive |  | inactive | -10.5 | inactive | inactive | -0.455 | -14.9% (inactive) | inactive |  | 0.55% (inactive) | 0.0275% (inactive) | inactive | -10.6% (inactive) |  | inactive
O=[N+]([O-])c1cc(C(F)(F)F)ccc1Cl |  |  | inactive | inactive |  | -4.02 | inactive | inactive | -1.67 | -5.36% (inactive) | inactive | inactive | -0.0124% (inactive) |  |  | -6.84% (inactive) | inactive | inactive
C=CCCCC | 22.6 |  | inactive | inactive | inactive | -12.2 | inactive | inactive | -3.19 | 9.97% (inactive) | inactive | inactive | 0.701% (inactive) | 0.582% (inactive) |  | -7.65% (inactive) |  | inactive
O=Cc1c(Cl)cccc1Cl | -29.6 |  | inactive | inactive | inactive | 3.02 | inactive | inactive | -5.87 | -16.1% (inactive) | inactive | inactive | -2.41% (inactive) | -0.578% (inactive) | inactive | -1.18% (inactive) |  | inactive
CCCCN(CCO)CCCC | 4.41 | inactive | inactive | inactive |  | -2.59 | inactive | inactive | -12.3 | 22.2% (inactive) | inactive | inactive |  |  | inactive |  | inactive | 
Cc1cccc(C)c1O | -20.4 | inactive | inactive | inactive | inactive | -16.7 | inactive | inactive | 3.79 | -9.8% (inactive) | inactive |  | -0.5% (inactive) | -0.357% (inactive) | inactive | -1.13% (inactive) | inactive | 
CCCCCCO |  |  | inactive | inactive | inactive | -18.4 | inactive |  | -3.18 | 4.77% (inactive) | inactive |  | -2.65% (inactive) | -0.278% (inactive) | inactive | -1.79% (inactive) |  | inactive
